# Data from PubChem BioAssay AID1053 (University of Pittsburgh Molecular Library Screening Center, 2008).
# Values joined by “and” are separate entries in the source; they are usually repeats but may differ in a detail not shown here. Identical values can stand only once. Values without a mark were called inactive. Active and inactive are the calls of the source. No rule for the calls is given here.
# Target: Serine/threonine-protein kinase PLK1 (Homo sapiens) (UniProt P53350)
# Experiment: Plk1 polo box domain binding inhibitors, SAR follow-up, biochemical, fluorescence polarization, purchased analogs (AID 1053)
# Details: Plk1 PBD fluorescence polarization peptide binding; at 20 µM; hits give high values
# Chain of Serine/threonine-protein kinase PLK1 (Homo sapiens) (P53350 whole entry, looked up, the tested form may be a part): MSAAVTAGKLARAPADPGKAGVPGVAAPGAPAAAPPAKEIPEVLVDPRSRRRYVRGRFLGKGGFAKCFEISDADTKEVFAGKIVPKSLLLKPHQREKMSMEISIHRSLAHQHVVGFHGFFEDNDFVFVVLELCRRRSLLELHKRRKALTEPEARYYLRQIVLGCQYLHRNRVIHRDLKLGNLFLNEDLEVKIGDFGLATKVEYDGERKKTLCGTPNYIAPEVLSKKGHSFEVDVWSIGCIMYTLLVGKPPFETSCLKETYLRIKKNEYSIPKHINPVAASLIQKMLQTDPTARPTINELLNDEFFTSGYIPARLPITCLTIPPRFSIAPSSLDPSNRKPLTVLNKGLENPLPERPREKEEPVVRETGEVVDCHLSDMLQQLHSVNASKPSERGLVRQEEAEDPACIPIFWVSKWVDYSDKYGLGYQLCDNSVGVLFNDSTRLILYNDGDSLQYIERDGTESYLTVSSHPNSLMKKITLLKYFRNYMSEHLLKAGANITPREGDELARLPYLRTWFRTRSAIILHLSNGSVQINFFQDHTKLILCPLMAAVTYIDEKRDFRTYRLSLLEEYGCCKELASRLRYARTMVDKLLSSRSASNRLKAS
row,Compound,inhibition
1,CCn1nc(-c2ccccc2)nc2c(=O)n(C)c(=O)nc1-2,-2.54%
2,O=C1NC(=O)C(=Cc2c3ccccc3cc3ccccc23)C(=O)N1,-41.5%
3,CCN(CC)CCOC(=O)c1ccc(N=Cc2c(O)[nH]c(=O)[nH]c2=O)cc1,-148% and -184%
4,CCOC(=O)c1ccc(N=C(c2ccccc2)c2c(O)n(C)c(=O)n(C)c2=O)cc1,-58.1%
5,Cn1nc(-c2ccccc2)nc2c(=O)n(C)c(=O)nc1-2,31.4%
6,O=C1NC(=O)C(=Cc2cccn2-c2ccc([N+](=O)[O-])cc2)C(=O)N1,-40.9%
7,CCn1nc(-c2ccc([N+](=O)[O-])cc2)nc2c(=O)n(C)c(=O)nc1-2,60.6% (active)
8,CCn1nc(-c2ccccc2Cl)nc2c(=O)n(C)c(=O)nc1-2,43.6%
9,Cc1ccc(-c2nc3c(=O)n(C)c(=O)nc-3n(C)n2)cc1,43.1%
10,COc1cc(C=C2C(=O)NC(=O)NC2=O)cc(Cl)c1O,-40.9%
11,Cn1c(O)c(C(=O)c2ccccc2Cl)c(=O)n(C)c1=O,-36.4%
12,CCCC(=O)c1c(O)[nH]c(=O)[nH]c1=O,-47.7% and -64.6%
13,COc1cc(Br)cc(C=C2C(=O)NC(=O)NC2=O)c1O,-39.8%
